# Among all 2,400 compounds or so, about 580 (24%) were called active. Not all results are given here. Values without a mark were called inactive.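 The calls were made as follows: active = activity change at or above the mean plus 3 SD of buffer wells without dofetilide, per plate; inactive = the rest.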
# Molecular target: Potassium voltage-gated channel subfamily KQT member 2 (Rattus norvegicus) (UniProt O88943)
# Test: KCNQ2 potentiation in CHO cells – cell-based, FluxOR thallium flux, counter-screen for hERG block protector project, confirmation (AID 1942);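 also: normalized value minus buffer-control mean plus three SD of buffer wells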
# Settings: FluxOR thallium flux fluorescence, at 10 µM, active compounds read high
# Sequence of Potassium voltage-gated channel subfamily KQT member 2 (Rattus norvegicus) (O88943 whole entry, looked up): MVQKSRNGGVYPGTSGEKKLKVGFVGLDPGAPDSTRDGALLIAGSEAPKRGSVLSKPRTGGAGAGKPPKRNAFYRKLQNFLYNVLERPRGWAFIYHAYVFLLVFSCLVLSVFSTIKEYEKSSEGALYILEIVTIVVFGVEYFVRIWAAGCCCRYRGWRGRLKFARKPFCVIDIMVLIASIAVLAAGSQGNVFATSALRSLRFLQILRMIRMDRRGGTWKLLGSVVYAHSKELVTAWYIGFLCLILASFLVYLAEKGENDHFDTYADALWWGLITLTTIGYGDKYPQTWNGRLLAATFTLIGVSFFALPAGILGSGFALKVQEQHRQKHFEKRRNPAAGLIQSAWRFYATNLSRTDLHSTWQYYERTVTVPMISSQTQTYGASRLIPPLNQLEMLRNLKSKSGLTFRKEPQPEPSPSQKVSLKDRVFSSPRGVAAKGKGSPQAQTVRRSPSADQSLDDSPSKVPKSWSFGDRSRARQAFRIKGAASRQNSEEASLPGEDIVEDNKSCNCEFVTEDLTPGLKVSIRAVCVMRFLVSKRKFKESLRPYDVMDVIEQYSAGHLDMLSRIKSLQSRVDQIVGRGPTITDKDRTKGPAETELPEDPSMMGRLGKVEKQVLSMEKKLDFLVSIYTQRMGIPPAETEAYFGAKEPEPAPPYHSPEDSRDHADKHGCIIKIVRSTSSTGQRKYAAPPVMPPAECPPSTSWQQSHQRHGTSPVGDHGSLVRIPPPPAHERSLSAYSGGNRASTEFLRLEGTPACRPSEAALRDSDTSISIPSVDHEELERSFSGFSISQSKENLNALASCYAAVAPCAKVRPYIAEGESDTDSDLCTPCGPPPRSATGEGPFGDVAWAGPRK
row,Structure (SMILES),"activity change, less the hit threshold"
1,O=C(Nc1ccc2[nH]c(=S)sc2c1)Nc1ccccc1F,-19%
2,O=C(COc1ccc(C(=O)c2ccccc2)cc1)Nc1cccnc1,-35%
3,CN(C)c1oc(-c2ccccc2)nc1C#N,-16.2%
4,COc1ccc(-c2c(C)c3ccc(OCC(C)=O)cc3oc2=O)cc1,-17.3%
5,O=C(c1ccccc1)N1CCc2ccccc21,-14.8%
6,Fc1cccc(/C=N/Nc2ccc3ccccc3n2)c1,-17.9%
7,O=C(O)c1ccc(Cl)cc1Nc1nc2cc(Cl)ccc2o1,-1.7%
8,O=C(NC(=S)N1CCN(c2ccc(C(F)(F)F)cc2[N+](=O)[O-])CC1)c1cccs1,15.6% (active)
9,CC(C)(C)c1csc(NC(=O)C2=COCCO2)n1,-13%
10,CCN(Cc1ccccc1)C(=S)NC(=O)c1ccccc1Br,66.7% (active)
11,CCOc1ccc(S(=O)(=O)Nc2nc3ccccc3nc2-n2ccc(=NC(=O)c3cccs3)cc2)cc1,-21.1%
12,O=c1[nH]c2ccc(S(=O)(=O)NCc3ccccc3)cc2[nH]1,-14%
13,Cc1ccc(Cl)cc1NC(=O)COC(=O)c1ccccc1O,-21.1%
14,CN(C)S(=O)(=O)c1cccc(C(=O)Nc2cccnc2)c1,-13.5%
15,O=C(CCl)NCCN1C(=O)S/C(=C\c2cccnc2)C1=O,-19%
16,CCOC(=O)c1sc2ncnc(NCc3ccco3)c2c1C,51.8% (active)
17,CSc1ccc(C2NN=C(c3ccccc3)S2)cc1 (configuration not stated),-15.8%
18,Cc1ccc(-n2nc3ccc(N)cc3n2)c(C)c1,-29.1%
19,O=C1c2ccccc2C(=O)N1Cc1nc2ccccc2c(=O)n1CCCn1ccnc1,-20.6%
20,O=C(NNc1nc2c(F)cccc2s1)c1cc(=O)c2ccccc2o1,-19.2%
21,C/C(=C\C(=O)c1ccccc1)NNC(=O)c1ccc(Cl)cc1,-3.2%

row,Structure (SMILES),"activity change, less the hit threshold"
1,COc1ccc(CC(=O)Nc2ccccc2Oc2ccccc2)cc1,-0.3%
2,CC(C)(C)NC(=O)C(=O)NNC(=O)COc1ccccc1,-16.3%
3,COc1cc(OC)cc(C(=O)O/N=C(\N)c2cccc(C)c2)c1,-9.7%
4,COC(=O)c1sc(NC(=S)NC(=O)c2ccccc2C)nc1C,26.5% (active)
5,O=C(O)CSc1nc2ccccc2nc1Cc1ccccc1F,1.3% (active)
6,COc1ccc(C(CC(=O)N2CCOCC2)c2c(O)cc(OC)cc2OC)cc1 (configuration not stated),-14.7%
7,Cc1nc(SCC(=O)NCC2CCCO2)c2c3c(sc2n1)CCCC3 (configuration not stated),11.1% (active)
8,CCN(C(=S)NC(=O)c1ccccc1Br)C1CCCCC1,62.1% (active)
9,CCN1C(=O)[C@H]2[C@@H](c3ccc(-c4ccc(OC)cc4)cc3)N[C@@](C)(C(=O)OC)[C@H]2C1=O,-17.6%
10,CC(C)Cc1nnc(NC(=O)Cc2ccccc2[N+](=O)[O-])s1,-18.1%
11,Cc1ccc(-n2ccc(=O)c(C(=O)Nc3ccc(S(=O)(=O)Nc4nccs4)cc3)n2)cc1,-13.6%
12,Cc1c(/C=C2\SC(=O)N(CC(=O)Nc3ccc4c(c3)OCO4)C2=O)c2ccccc2n1C,-15.7%
13,COc1ccc(C(=O)NC(=S)N(C)C2CCCCC2)cc1,-3.2%
14,O=C(CNC(=O)c1ccccc1)NCc1ccc(Cl)cc1,-10.7%
15,CCOc1ccc(NC(=O)CS(=O)CC(=O)NC2CCCc3ccccc32)cc1 (configuration not stated),-13.6%
16,CCCCCCC1CCC(C(=O)N2CCOCC2)CC1 (configuration not stated),5.9% (active)
17,O=C1CC(c2ccco2)CC2=C1C1c3ccccc3C(=O)N1c1ccccc1N2 (configuration not stated),-4.8%
18,CC1(C)CC2(CCO1)C(Nc1ccccc1)=NC(=S)N2CC(N)=O (configuration not stated),-15.8%
19,C=CCn1c(=S)[nH]c2sc3c(c2c1=O)CCC3,34.8% (active)
20,CCOc1ccc2nc(/N=C/c3nc(-c4ccccc4)oc3O)sc2c1,-11.5%
21,CN(CCc1ccccn1)C(=O)CCC1CCCN(C(=O)c2ccsc2)C1 (configuration not stated),-13.1%

row,Structure (SMILES),"activity change, less the hit threshold"
1,COc1ccc(OCC(=O)Nc2c3c(nn2-c2ccc(OC)cc2)CS(=O)(=O)C3)cc1,-16.4%
2,Cc1cccc(NC(=S)NNC(=O)c2csc3c2CCC(C)C3)c1 (configuration not stated),-8.1%
3,COc1cc2c(cc1OC)CN(C(=O)c1sccc1C)CC2,-20.7%
4,CCN(C(=O)c1cc2c(=O)[nH]c3ccc(C)cc3c2s1)c1ccccc1F,-7%
5,CCc1ccc(NC(=O)C(=O)NNC(=O)c2cccc(OC)c2)cc1,62.3% (active)
6,O=C(c1ccco1)N(c1ccccn1)c1ccccn1,-21.4%
7,CC(C)(C)OC(=O)C(Cl)(C(=O)OC(C)(C)C)c1ccc2nnnn2n1,-14.5%
8,CCCCN1C(=O)/C(=C2/Sc3ccc(Cl)cc3N2CC)SC1=S,-27.6%
9,C=CCN(CC=C)C(=S)NC(=O)c1ccc(OC)c(Br)c1,46% (active)
10,CCOC(=O)c1c(NS(=O)(=O)c2ccc(Br)cc2)sc2c1CCC2,5.6% (active)
11,CCOCCCNC(=O)C(NC(=O)Cc1cccs1)c1ccc(C)cc1 (configuration not stated),-21.4%
12,COCCn1c(=S)[nH]c2sc3c(c2c1=O)CCC(C)C3 (configuration not stated),51.5% (active)
13,O=C(NNc1c(F)c(F)cc(F)c1F)c1cc2ccccc2oc1=O,-13%
14,CC(Oc1ccc(Br)cc1)c1nc2c3ccccc3nc(=S)n2[nH]1 (configuration not stated),14.3% (active)
15,O=C(NC(=S)N(CCc1ccccc1)CCc1ccccc1)c1ccco1,36% (active)
16,CCN1CCCC(CO)(Cc2ccccc2)C1 (configuration not stated),-9.6%
17,COc1ccccc1NC(=S)N1CCCc2ccccc21,-23.2%
18,Cc1ccc(N2C(=O)c3ccccc3C2(O)c2ncc[nH]2)cc1 (configuration not stated),-19.5%
19,CN1/C(=C/C=C(C#N)C#N)C=Cc2ccccc21,-17.6%
20,O=C(NC(=S)N(CC1CCC1)CC1CCCO1)c1cccc([N+](=O)[O-])c1 (configuration not stated),39.6% (active)

# From PubChem BioAssay AID1942 (Johns Hopkins Ion Channel Center, 2009)
